Data taken from PubChem BioAssay (Tox21).
Results filed as inconclusive are left out. Activity calls are given as the source filed them. Unless noted, calls come from the whole dose curve; as a rule, active = well fitted curve in the direction sought with a large enough effect in the repeat runs; inconclusive = weak or mixed curves; inactive = no such curve, though single readings can be large; an effect the other way counts as inactive or inconclusive.

Tests used:
[1] = qHTS assay to identify small molecule antagonists of the thyroid receptor (TR) signaling pathway - cell viability counter screen (AID 743064); note: nearly all actives have a fitted effect of over 50% in size; note: potency is the fitted concentration of half-maximal effect
Procedure, shortened: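 Rat GH3 pituitary tumor cells stably expressing two TR response elements driving luciferase were plated, rested 4 h, then dosed with library compounds and T3 (1 nM final). After 23.5 h at 37 °C, CellTiter-Fluor was added for 30 min and fluorescence recorded.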

[2] = qHTS assay to identify small molecule antagonists of the thyroid receptor (TR) signaling pathway (AID 743065); note: nearly all actives have a fitted effect of over 55% in size; note: potency is the fitted concentration of half-maximal effect; for activity, negative = inhibition: series mostly up to about 70 µM
Procedure, shortened: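 Antagonism measured as loss of luciferase signal in GH3 cells stably carrying a TRE-luciferase reporter, co-treated with compound and T3 (1 nM final) for 23.5 h at 37 C. Viability was read in the same well by CellTiter-Fluor.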

[3] = system: thyroid hormone receptor (rat, GH3 cells); experiment: qHTS assay to identify small molecule agonists of the thyroid receptor (TR) signaling pathway (AID 743066; calls by dose curve)
[4] = qHTS assay to identify small molecule antagonists of the estrogen receptor alpha (ER-alpha) signaling pathway - cell viability counter screen (AID 743074; calls by dose curve;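 note: HEK293 cells carrying ER-alpha-UAS-bla reporter stimulated with 17beta-estradiol; nearly all actives have a fitted effect of over 45% in size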; note: potency is the fitted concentration of half-maximal effect)
[5] = qHTS assay to identify small molecule antagonists of the estrogen receptor alpha (ER-alpha) signaling pathway using the BG1 cell line - cell viability counter screen (AID 743081);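 note: compound given together with 17beta-estradiol as the ER stimulus; nearly all actives have a fitted effect of over 45% in size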; note: potency is the fitted concentration of half-maximal effect; for activity change, negative = cytotoxicity: series mostly up to about 70 µM
Aromatase (Homo sapiens) = Aromatase (Homo sapiens) (UniProt P11511); experiment: qHTS assay to identify aromatase inhibitors (AID 743083); note: nearly all actives have a fitted effect of over 55% in size; note: potency is the fitted concentration of half-maximal effect; for activity, negative = inhibition: series mostly up to about 70 µM
Chain of Aromatase (Homo sapiens) (P11511 whole entry, looked up): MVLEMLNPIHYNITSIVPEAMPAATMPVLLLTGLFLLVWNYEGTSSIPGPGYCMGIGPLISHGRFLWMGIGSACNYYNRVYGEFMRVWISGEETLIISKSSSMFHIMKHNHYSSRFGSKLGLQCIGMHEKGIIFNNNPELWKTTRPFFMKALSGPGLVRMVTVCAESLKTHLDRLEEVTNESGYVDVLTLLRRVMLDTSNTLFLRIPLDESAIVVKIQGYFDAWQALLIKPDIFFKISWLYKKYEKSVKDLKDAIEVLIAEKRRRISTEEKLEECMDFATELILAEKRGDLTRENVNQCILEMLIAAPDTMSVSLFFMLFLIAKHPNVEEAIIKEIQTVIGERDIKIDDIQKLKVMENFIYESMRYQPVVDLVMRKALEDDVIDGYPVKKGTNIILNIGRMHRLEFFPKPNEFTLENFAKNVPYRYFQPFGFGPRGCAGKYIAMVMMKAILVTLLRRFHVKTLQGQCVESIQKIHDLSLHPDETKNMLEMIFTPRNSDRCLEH

[6] = target: Estrogen receptor (Homo sapiens) (UniProt P03372); experiment: qHTS assay to identify small molecule agonists of the estrogen receptor alpha (ER-alpha) signaling pathway (AID 743075; calls by dose curve;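 note: HEK293 GripTite cells with ER-alpha and UAS-driven beta-lactamase reporter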)
Chain of Estrogen receptor (Homo sapiens) (P03372 whole entry, looked up): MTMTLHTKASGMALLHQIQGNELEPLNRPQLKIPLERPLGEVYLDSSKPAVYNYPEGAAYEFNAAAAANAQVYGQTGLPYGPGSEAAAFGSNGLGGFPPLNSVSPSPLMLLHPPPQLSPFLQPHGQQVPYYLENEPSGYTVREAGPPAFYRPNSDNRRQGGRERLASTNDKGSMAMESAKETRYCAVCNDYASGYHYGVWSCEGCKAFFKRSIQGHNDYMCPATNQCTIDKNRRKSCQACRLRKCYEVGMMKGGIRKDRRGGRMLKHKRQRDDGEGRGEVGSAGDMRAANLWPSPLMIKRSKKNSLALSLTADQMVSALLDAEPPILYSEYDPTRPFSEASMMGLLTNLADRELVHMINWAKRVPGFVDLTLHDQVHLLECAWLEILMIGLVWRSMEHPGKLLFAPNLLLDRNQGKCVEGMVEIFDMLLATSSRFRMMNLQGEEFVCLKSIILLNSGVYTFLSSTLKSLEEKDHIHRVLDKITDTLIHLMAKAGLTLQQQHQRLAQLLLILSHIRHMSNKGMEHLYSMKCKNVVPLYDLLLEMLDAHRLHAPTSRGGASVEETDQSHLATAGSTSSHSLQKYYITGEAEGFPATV

[7] = target: Estrogen receptor (Homo sapiens) (UniProt P03372); experiment: qHTS assay to identify small molecule agonists of the estrogen receptor alpha (ER-alpha) signaling pathway using the BG1 cell line (AID 743079); note: nearly all actives have a fitted effect of over 20% in size; note: potency is the fitted concentration of half-maximal effect
[8] = qHTS assay to identify small molecule antagonists of the estrogen receptor alpha (ER-alpha) signaling pathway using the BG1 cell line (AID 743080; calls by dose curve;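 note: BG1 cells stimulated with 17beta-estradiol alongside compound; series mostly up to about 70 µM; nearly all actives have a fitted effect of over 25% in size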)
Procedure, shortened: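 After 5 days in phenol-red-free 10% charcoal-stripped FBS medium, BG1-Luc-4E2 cells were seeded, left 24 h at 37 C, co-treated with compounds and 17beta-estradiol for 21.5 h, then assayed for viability and luciferase.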

[9] = target: Estrogen receptor (Homo sapiens) (UniProt P03372); experiment: qHTS assay to identify small molecule antagonists of the estrogen receptor alpha (ER-alpha) signaling pathway (AID 743069; active = well fitted curve in the direction sought with a large enough effect in the signal ratio in the repeat runs, not every such curve was filed as active; the % refers to the signal ratio)
Procedure, shortened: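 Antagonist mode: compounds in DMSO were co-added with 17beta-estradiol to ER-alpha-bla HEK293 cells (2% charcoal-stripped serum) and left 18 h at 37C. Reporter inhibition was measured as FRET fluorescence after 2 h LiveBLAzer substrate at room temperature.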
% is set by controls: 0 for no effect and ±100 for the full control effect.

CC1=C(O)C(=O)OC1C (centres undefined)
inactive: Potency [1] | Potency [2] | outcome [3] | Potency [4] | Potency [5] | Potency (Aromatase (Homo sapiens))

CCCCNc1cc(C(=O)O)cc(S(N)(=O)=O)c1Oc1ccccc1
inactive: Potency [1] | Potency [2] | outcome [3] | Potency [4] | Potency [5] | Potency (Aromatase (Homo sapiens))

COc1cc(Cl)ccc1Cl
inactive: Potency [1] | Potency [2] | outcome [3] | Potency [4] | Potency [5] | Potency (Aromatase (Homo sapiens))

C[C@@H](N)C(=O)O
inactive: Potency [1] | Potency [2] | outcome [3] | Potency [4] | Potency [5] | Potency (Aromatase (Homo sapiens))

O=C(O)[C@@H]1CSCN1
inactive: Potency [1] | Potency [2] | outcome [3] | Potency [4] | Potency (Aromatase (Homo sapiens))

CCc1nnc(NS(=O)(=O)c2ccc(N)cc2)s1
inactive: Potency [1] | Potency [2] | outcome [3] | Potency [5] | Potency (Aromatase (Homo sapiens))

C=CC(C)(O)CC/C=C(\C)CCC=C(C)C (centres undefined)
inactive: Potency [1] | Potency [2] | outcome [3] | Potency [4] | Potency [5] | Potency (Aromatase (Homo sapiens))

O=[N+]([O-])c1nccn1CO[C@@H](CO)[C@H](O)CO
inactive: Potency [1] | Potency [2] | outcome [3] | Potency [5] | Potency (Aromatase (Homo sapiens))

Cc1ccc([N+](=O)[O-])c(N)c1
inactive: Potency [1] | Potency [2] | outcome [3] | Potency [4] | Potency [5] | Potency (Aromatase (Homo sapiens))

O=C(O)c1ccccc1Nc1cc(Cl)ccc1C(=O)O
inactive: Potency [1] | Potency [2] | outcome [3] | outcome [6] | Potency [7] | outcome [8] | Potency [5] | Potency (Aromatase (Homo sapiens))

COC(=O)c1ccc(OC)cc1
inactive: Potency [1] | Potency [2] | outcome [3] | Potency [4] | Potency [5] | Potency (Aromatase (Homo sapiens))

CCOC(=O)c1ccccc1O
inactive: Potency [1] | Potency [2] | outcome [3] | Potency [4] | Potency [5] | Potency (Aromatase (Homo sapiens))

C=O
inactive: Potency [1] | Potency [2] | outcome [3] | Potency [4] | Potency [5] | Potency (Aromatase (Homo sapiens))

CC1(C)C(=O)N(Cl)C(=O)N1Br
inactive: Potency [1] | Potency [2] | outcome [3] | Potency [4] | Potency [5] | Potency (Aromatase (Homo sapiens))

NC/C=C/C(=O)O
inactive: Potency [1] | Potency [2] | outcome [3] | Potency [4] | Potency [5] | Potency (Aromatase (Homo sapiens))

CCN(O)CC
inactive: Potency [1] | Potency [2] | outcome [3] | Potency [4] | Potency [5] | Potency (Aromatase (Homo sapiens))

CCC1(C)NC(=O)NC1=O (centres undefined)
inactive: Potency [1] | Potency [2] | outcome [3] | Potency [5] | Potency (Aromatase (Homo sapiens))

C=CC1CO1 (centres undefined)
inactive: Potency [1] | Potency [2] | outcome [3] | Potency [4] | Potency [5] | Potency (Aromatase (Homo sapiens))

Cc1cc2nc(N)sc2cc1C
inactive: Potency [1] | Potency [2] | outcome [3] | Potency [4] | Potency [5] | Potency (Aromatase (Homo sapiens))

CCCCCCCCc1ccc(S(=O)(=O)O)cc1
inactive: Potency [1] | Potency [2] | outcome [3] | Potency [5] | Potency (Aromatase (Homo sapiens))

CN(CC1(C)CCCO1)S(=O)(=O)c1ccc(Cl)c(S(N)(=O)=O)c1 (centres undefined)
inactive: Potency [1] | Potency [2] | outcome [3] | Potency [4] | Potency (Aromatase (Homo sapiens))

CN1[C@@H]2CC[C@H]1CC(OC(=O)c1c[nH]c3ccccc13)C2 (some centres undefined)
inactive: outcome [3] | Potency [4] | Potency [5] | Potency (Aromatase (Homo sapiens))
active: Potency [1] 23.7 µM | Potency [2] 26.6 µM

O=c1[nH]c(=O)n([C@H]2C[C@H](O)[C@@H](CO)O2)cc1C(F)(F)F
inactive: Potency [1] | outcome [3] | Potency [4] | outcome [6] | outcome [8] | Potency [5] | Potency (Aromatase (Homo sapiens))

Cc1cc2c(s1)Nc1ccccc1N=C2N1CCN(C)CC1
active: Potency [1] 13.3 µM
inactive: outcome [3] | Potency [9] | Potency [4] | outcome [6] | Potency [7] | outcome [8] | Potency [5] | Potency (Aromatase (Homo sapiens))

O=C(O)c1cccc(Cl)c1Cl
inactive: Potency [1] | Potency [9] | Potency [4] | outcome [6] | Potency [7] | outcome [8] | Potency [5] | Potency (Aromatase (Homo sapiens))

CCCCC(=O)O[C@]1(C(=O)CO)[C@H](C)C[C@H]2[C@@H]3CCC4=CC(=O)C=C[C@]4(C)[C@@]3(F)[C@@H](O)C[C@@]21C
inactive: Potency [1] | outcome [3] | Potency [4] | outcome [6] | Potency [7] | Potency [5] | Potency (Aromatase (Homo sapiens))

CC(C)=CCCC(C)CCOC=O (centres undefined)
inactive: Potency [1] | Potency [2] | Potency [4] | Potency [5]

COc1cc(N)c(Cl)cc1C(=O)NC1CCN(Cc2ccccc2)CC1
inactive: Potency [1] | Potency [9] | Potency [4] | outcome [6] | Potency [7] | outcome [8] | Potency [5]

O=CCCc1ccccc1
inactive: Potency [1] | Potency [2] | outcome [3] | Potency [5] | Potency (Aromatase (Homo sapiens))

CCCCCCOc1ccc(N)cc1
inactive: Potency [1] | outcome [3] | outcome [6] | Potency [5]
active: Potency [7] 9.69 µM

O=C(O[C@@H](C(=O)O)[C@@H](OC(=O)c1ccccc1)C(=O)O)c1ccccc1
inactive: Potency [1] | Potency [9] | Potency [4] | outcome [6] | Potency [7] | outcome [8] | Potency [5] | Potency (Aromatase (Homo sapiens))

NC(Cc1ccc(F)cc1)C(=O)O (centres undefined)
inactive: activation [3] -5.43% [at 8.08 µM] | activity, negative = cytotoxicity [4] -20% [at 6.72 µM] | activity change, negative = cytotoxicity [5] -2.97% [at 8.47 µM] | activity, negative = inhibition (Aromatase (Homo sapiens)) -6.6% [at 8.47 µM]
active: Potency [1] 2.64 µM

COc1ccc2nc(NC(=O)Nc3ccccc3)sc2c1
inactive: Potency [1] | outcome [3] | Potency [4] | Potency [5] | Potency (Aromatase (Homo sapiens))

O=C1CCN(c2ccccc2)N1
inactive: Potency [1] | outcome [3] | Potency [4] | outcome [6] | Potency [7] | outcome [8] | Potency [5] | Potency (Aromatase (Homo sapiens))

CC[C@H]1CC[C@H](NCc2cc3c(cc2OC)[C@H]2C[C@H]2C(=O)N3C)[C@H](c2ccccc2)N1
active: Potency [1] 24.3 µM | Potency [2] 19.3 µM | Potency (Aromatase (Homo sapiens)) 68.6 µM
inactive: Potency [9] | Potency [4] | outcome [6]

CCOC(=O)CS
inactive: Potency [1] | outcome [3] | Potency [4] | Potency [5] | Potency (Aromatase (Homo sapiens))

CCCCCOc1ccc(C2SC(=O)NC2=O)cc1OCC (centres undefined)
inactive: Potency [1] | Potency [9] | Potency [4] | outcome [6] | Potency [7] | outcome [8] | Potency [5]
active: Potency [2] 2.37 µM

CCOC(=O)COc1ccc2c(c1)CC(NCC(O)c1cccc(Cl)c1)CC2 (centres undefined)
active: Potency [1] 27.5 µM | Potency [2] 48.9 µM
inactive: Potency [9] | outcome [6] | Potency [7] | Potency [5]

CCN(CC)CCOc1ccc(Cc2ccccc2)cc1
active: Potency [1] 11.9 µM | Potency [2] 10.6 µM | Potency [4] 26.8 µM | Potency [5] 29.8 µM
inactive: Potency (Aromatase (Homo sapiens))

O=C(O)C(=O)Cc1c[nH]c2ccccc12
inactive: Potency [1] | Potency [9] | Potency [4] | outcome [6] | Potency [7] | Potency [5] | Potency (Aromatase (Homo sapiens))

CCCOCCC
inactive: Potency [1] | Potency [9] | Potency [4] | outcome [6] | Potency [7] | outcome [8] | Potency [5] | Potency (Aromatase (Homo sapiens))

C[C@@H]1CN(c2c(F)c(N)c3c(=O)c(C(=O)O)cn(C4CC4)c3c2F)C[C@H](C)N1
inactive: Potency [1] | Potency [9] | Potency [4] | outcome [6] | Potency [7] | outcome [8] | Potency [5] | Potency (Aromatase (Homo sapiens))

CN(CCCN1c2ccccc2CCc2ccccc21)CC(=O)c1ccc(Cl)cc1
active: Potency [1] 11.9 µM | Potency [2] 26.6 µM
inactive: Potency [9] | Potency [4] | outcome [6] | Potency [7] | outcome [8] | Potency [5] | Potency (Aromatase (Homo sapiens))

CC(C)C[C@H](NC(=O)OCC1c2ccccc2-c2ccccc21)C(=O)O
inactive: Potency [1] | outcome [3] | Potency [4] | Potency [5] | Potency (Aromatase (Homo sapiens))

O=C1CCC(C2CCCCC2)CC1
inactive: Potency [1] | outcome [3] | Potency [5] | Potency (Aromatase (Homo sapiens))

CCCCCCC
inactive: Potency [1] | Potency [9] | Potency [4] | outcome [6] | Potency [7] | outcome [8] | Potency [5] | Potency (Aromatase (Homo sapiens))

NC1=NCC2c3ccccc3Cc3ccccc3N12 (centres undefined)
inactive: Potency [1] | outcome [3] | Potency [4] | Potency [5] | Potency (Aromatase (Homo sapiens))

O=c1oc2c(O)c(O)cc3c(=O)oc4c(O)c(O)cc1c4c23
inactive: Potency [1] | outcome [3] | Potency [9] | Potency [4] | outcome [6] | Potency [7] | outcome [8] | Potency [5] | Potency (Aromatase (Homo sapiens))

CC(C)NCC(O)COc1ccc(CCOCC2CC2)cc1 (centres undefined)
inactive: Potency [1] | outcome [3] | Potency [4] | Potency [5] | Potency (Aromatase (Homo sapiens))

CCC(=O)c1ccc2c(c1)N(CCCN(C)C)c1ccccc1S2
active: Potency [1] 7.5 µM | Potency [2] 7.5 µM
inactive: Potency [4]

O=C(O)CN(CCN(CC(=O)O)CC(=O)O)CCN(CC(=O)O)CC(=O)O
active: Potency [1] 26.6 µM
inactive: outcome [3] | Potency [4] | Potency [5] | Potency (Aromatase (Homo sapiens))

C[C@]12CCC(=O)C=C1CC[C@@H]1[C@@H]2CC[C@@]2(C)[C@H]1CC[C@]2(O)C(=O)CO
inactive: Potency [1] | outcome [3] | Potency [4] | outcome [6] | outcome [8] | Potency [5] | Potency (Aromatase (Homo sapiens))

CC(C)=CCC[C@](C)(O)[C@@H]1CC=C(C)CC1
inactive: Potency [1] | Potency [2] | outcome [3] | Potency [5] | Potency (Aromatase (Homo sapiens))

CCN(CCCc1ccccc1)CCCc1ccccc1
inactive: Potency [1] | outcome [3] | Potency [9] | Potency [4] | outcome [6] | Potency [7] | outcome [8] | Potency [5] | Potency (Aromatase (Homo sapiens))

CN(C)C(=O)NC1(c2ccccc2)CCN(CCC[C@]2(c3ccc(Cl)c(Cl)c3)CCCN(C(=O)c3ccccc3)C2)CC1
inactive: Potency [9] | Potency [4] | outcome [6] | Potency [7] | outcome [8] | Potency (Aromatase (Homo sapiens))
active: Potency [1] 5.17 µM | Potency [2] 11.6 µM

COc1ccccc1N1CCN(CCCNc2cc(=O)n(C)c(=O)n2C)CC1
inactive: Potency [1] | Potency [9] | Potency [4] | outcome [6] | Potency [7] | outcome [8] | Potency [5] | Potency (Aromatase (Homo sapiens))

Oc1ccccc1C=NCc1ccccc1
inactive: Potency [1] | outcome [3] | Potency [4] | Potency [5] | Potency (Aromatase (Homo sapiens))
